This is part of a sample that, as a whole, favours compounds with a hit. Of some 79,000 tested, about 15% had one in any assay. Unmarked numbers belong to inactive results. Active and inactive are the calls of the source. Rule as the data show it: active = growth inhibition above about 70%; inactive = the rest. Where a SMILES comes first, the peptide text is derived from it. The star is where a group is joined. Trt = c1ccc(C(c2ccccc2)(c2ccccc2)*)cc1; Cbz = O=C(OCc1ccccc1)*

One assay can be described thus: NCI Yeast Anticancer Drug Screen. Data for the rad50 strain (AID 155).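 Also: 0% = growth of vehicle-only cultures of the same strain.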 Conditions: S. cerevisiae rad50 strain growth inhibition; at 50.0 µM; hits give high values. The method in brief:
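Genetically altered yeast (DNA repair pathway); compound treatment; growth inhibition vs vehicle ctrl.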
`Cc1ccc(C#N)c2c1CCC2`: the growth inhibition was 2.65%.
As to `CCOC(=O)/C=C/C(=O)OCC`, the growth inhibition is -2.15%.
Turning to `COc1ccc(C(=O)C(CO)Oc2ccccc2OC)cc1OC` (centres undefined), the growth inhibition is -3.05%.
With `O=C(O)CCC(=O)Nc1cc(C(F)(F)F)ccc1Cl`, the growth inhibition is 24.1%.
As to `Clc1ccc(OCc2nnc3n2N=C(c2ccc(Br)cc2)CS3)cc1`, the growth inhibition was 5.5%.
Turning to `CC(C)C(=O)C(F)(F)F`, the growth inhibition was 14.3%.
Still for that read-out and setting: next, `O=C(OC1C#CCSCC#C/C=C\1)c1ccc2c(c1)C(=O)c1ccccc1C2=O` (centres undefined): -0.05%.
Regarding `Cc1ccc2c(c1)Nc1ccccc1P2(=O)O`, the growth inhibition was 7.8%.
In the case of `NC(=O)SCC(=O)Nc1ccc2cccc3c2c1CC3`, the growth inhibition was 66.2%.
Regarding `CC1=CCC(CC(=O)O)C1(C)C` (centres undefined), the growth inhibition is 10.2%.
Regarding `O=C(NC(c1ccccc1)C(O)c1ccccc1)C(Cl)Cl` (centres undefined), the growth inhibition was -5.45%.
The same measure, in the same setting: next, `O=C1c2ccccc2C(=O)c2c1cc1c(c2O)OCO1`: 23.4%; `CCCCCCCCCCCCC(F)C(=O)OCC1OC(n2cc(C)c(=O)[nH]c2=O)CC1N=[N+]=[N-]` (centres undefined): 3.25%; `CN1C(C)(C)NC(=S)C1(C)C`: 26.9%.
With `NC(=S)N/N=C(\CCC(=O)Nc1ccccc1[N+](=O)[O-])CC(=O)c1ccco1`, the growth inhibition was -1.55%.
As for `CC(C)(C)CC(C)(C)NS(=O)(=O)NC(C)(C)CC(C)(C)C`, the growth inhibition is 1.1%.
Still for that read-out and setting: next, `O=C(O)c1cccc(Br)c1[N+](=O)[O-]`: -19.9%; `CC(=O)NC(CSCN(C)c1nc(N(C)C)nc(N(C)C)n1)C(=O)O` (centres undefined): 7.5%.
Consider `CN(C)CC1CCCCCCCCCC(CN(C)C)C1=O` (centres undefined), for which the growth inhibition is -26.4%.
As for `CCCCCCC(=O)C(=O)O`, the growth inhibition was 41.4%.
On the same count and under the same terms, next, `[N-]=[N+]=NC1(Cc2ccccc2)C(=O)Nc2ccccc2C1=O` (centres undefined): 0.8%.
As for `O=C(O)CCC1COc2ccccc2O1` (centres undefined), the growth inhibition was -12.2%.
In the case of `O=C1NC(=O)C(F)(F)C1(F)F`, the growth inhibition is 4.9%.
The same measure, in the same setting: the result for `CC1(C)C/C(=C\c2ccc([N+](=O)[O-])cc2)C(=O)c2ccccc21` reads 80.3% (active).

The next assay can be described thus: NCI Yeast Anticancer Drug Screen. Data for the mec2-1 strain (AID 157). Conditions: S. cerevisiae mec2-1 strain, at 50.0 µM, hits give high values. The method in brief: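 Strain: mec2-1 (DNA repair/cell cycle alteration). Compound exposure, then growth measured; inhibition expressed relative to vehicle.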
For `N=C(N)SCCC(=O)O`, the growth inhibition is -21.1%.
Regarding `COC(=O)C(CO)NC(=O)C(CSC(c1ccccc1)(c1ccccc1)c1ccccc1)NC(=O)OCc1ccccc1` (centres undefined) (Cbz-Cys(Trt)-Ser-OMe; configuration not given here), the growth inhibition is 68.7%.
Turning to `CC1(C)N=C(N)N=C(N)N1c1cccc(OCCCOc2ccc([N+](=O)[O-])cc2)c1`, the growth inhibition was -23.6%.
In the case of `CCN(CC)CCN(CC)CC(=O)Nc1ccccc1Cl`, the growth inhibition was -29.9%.
As to `O=c1[nH]c(N2CCN(c3ccccc3)CC2)nc2cc3ccccc3cc12`, the growth inhibition is -10.6%.
For `c1ccc(-c2cnc(C3CCCCC3)o2)cc1`, the growth inhibition was -14.1%.
The same measure, in the same setting: next, `C[N+](C)(C)C=Nc1cccc2c1CCCC2`: -37.8%.
With `COc1ncnc2c(NC3OC(CO)C(O)C3O)ncnc12` (centres undefined), the growth inhibition was -6.5%.
As for `Cn1c2cc(Cl)c(Cl)cc2nc2cc3c(cc21)c(Cl)c(=O)c1cc2cc(Cl)c(Cl)cc2cc13`, the growth inhibition was 8.65%.
Regarding `CN1C=C([N+](=O)[O-])C(N2CCOCC2)C1N1CCOCC1` (centres undefined), the growth inhibition is 0.65%.
Consider `O=C1NCC(c2ccccc2)(C2CC2)O1` (centres undefined), for which the growth inhibition was 6.65%.
With `CCOC(=O)c1noc(Oc2ccc(Cl)cc2Cl)n1`, the growth inhibition is 0.15%.
Same read-out and setting: next, `CCCN(CCC)C(=S)S`: 7.95%; `CSc1ncnc2c1ccn2C1OC(COP(=O)(O)O)C(O)C1O` (centres undefined): -1.35%.
The same measure, in the same setting: the result for `O=C(O)c1c(Br)c(Br)c(Br)c(Br)c1C(=O)Nc1ccc([N+](=O)[O-])cc1` reads 2.65%.
As for `Cc1ccc(N2C(=O)CSC2=S)cc1F`, the growth inhibition was 6.55%.
On to `Cc1ccc(C#N)c2c1CCC2`, for which the growth inhibition is -10.7%.
For `CCOC(=O)/C=C/C(=O)OCC`, the growth inhibition is -0.2%.
Consider `COc1ccc(C(=O)C(CO)Oc2ccccc2OC)cc1OC` (centres undefined), for which the growth inhibition is 7.5%.
As to `O=C(O)CCC(=O)Nc1cc(C(F)(F)F)ccc1Cl`, the growth inhibition was 13.7%.
On to `Clc1ccc(OCc2nnc3n2N=C(c2ccc(Br)cc2)CS3)cc1`, for which the growth inhibition is 8.35%.
With `CC(C)C(=O)C(F)(F)F`, the growth inhibition is 2.45%.
With `O=C(OC1C#CCSCC#C/C=C\1)c1ccc2c(c1)C(=O)c1ccccc1C2=O` (centres undefined), the growth inhibition was -34%.
Consider `Cc1ccc2c(c1)Nc1ccccc1P2(=O)O`, for which the growth inhibition is -3.15%.
For the compound `NC(=O)SCC(=O)Nc1ccc2cccc3c2c1CC3`, the growth inhibition is 60.3%.
The same measure, in the same setting: next, `CC1=CCC(CC(=O)O)C1(C)C` (centres undefined): 2.05%; `O=C(NC(c1ccccc1)C(O)c1ccccc1)C(Cl)Cl` (centres undefined): -14.8%.
Regarding `O=C1c2ccccc2C(=O)c2c1cc1c(c2O)OCO1`, the growth inhibition is 13.4%.
Turning to `CCCCCCCCCCCCC(F)C(=O)OCC1OC(n2cc(C)c(=O)[nH]c2=O)CC1N=[N+]=[N-]` (centres undefined), the growth inhibition was -15.7%.
As to `CN1C(C)(C)NC(=S)C1(C)C`, the growth inhibition is -18.1%.
As for `NC(=S)N/N=C(\CCC(=O)Nc1ccccc1[N+](=O)[O-])CC(=O)c1ccco1`, the growth inhibition was -1.95%.
For the compound `CC(C)(C)CC(C)(C)NS(=O)(=O)NC(C)(C)CC(C)(C)C`, the growth inhibition was -31.1%.
On to `O=C(O)c1cccc(Br)c1[N+](=O)[O-]`, for which the growth inhibition is -7.9%.
The same measure, in the same setting: next, `CC(=O)NC(CSCN(C)c1nc(N(C)C)nc(N(C)C)n1)C(=O)O` (centres undefined): -3.45%; `CN(C)CC1CCCCCCCCCC(CN(C)C)C1=O` (centres undefined): 19.9%.
Take `CCCCCCC(=O)C(=O)O`: the growth inhibition was 37.8%.
For `[N-]=[N+]=NC1(Cc2ccccc2)C(=O)Nc2ccccc2C1=O` (centres undefined), the growth inhibition is -10.1%.
On to `O=C(O)CCC1COc2ccccc2O1` (centres undefined), for which the growth inhibition was -8.35%.
For `O=C1NC(=O)C(F)(F)C1(F)F`, the growth inhibition is 7.3%.
For the compound `CC1(C)C/C(=C\c2ccc([N+](=O)[O-])cc2)C(=O)c2ccccc21`, the growth inhibition is 71.7% (active).

For the origin of these results see PubChem BioAssay (NCI).
